Among all 11,000 compounds or so, about 310 (2.8%) were called active. No stated cut-off is given here; in the data, active means activity change below about -85%; inactive means the rest. Shown is part of a subset that was picked to be rich in actives.

This assay concerns intestinal alkaline phosphatase [Mus musculus]. The experiment in a line: mouse intestinal phosphatase enzyme activation – biochemical, luminescence, single concentration, confirmation (AID 434970). Conditions: purified mouse IAP, CDP-Star luminescence, 30 min, at 10 µM; activation factor: measured here: IAP activation factor, stronger effect = higher value; activity change, negative = activation: stronger effect = lower value.
Regarding `CCOC(=O)c1ccc(NC(=O)NC2CCN(CC(=O)NCc3ccc4c(c3)OCO4)CC2)cc1`, the activation factor stood at 1.61 and the activity change, negative = activation was -60.6% (inactive).

With `O=C(CC(Nc1ccc(F)cc1)C(=O)O)c1ccccc1` (stereo not drawn), the activation factor stood at 0.959 and the activity change, negative = activation is 4.1% (inactive).

Turning to `CC1OC23CCCCC2C(C#N)(C(=N)O3)C1(C#N)C#N` (stereo not drawn), the activation factor was 0.959 and the activity change, negative = activation was 4.1% (inactive).

Take `Oc1ccccc1C1=NOC(O)(C(F)F)C1` (stereo not drawn): the activation factor was 0.928 and the activity change, negative = activation is 7.2% (inactive).

`Cn1cc(C(=O)c2ccccc2)cc1-c1nc2ccccc2n1C`: the activation factor was 1.13 and the activity change, negative = activation is -13.2% (inactive).

Regarding `Cc1ccc(NC(=O)NC2(C(=O)NCc3ccccc3)CCCCC2)cc1`, the activation factor was 2.31 and the activity change, negative = activation is -131% (active).

`CCOC(=O)C1=CN(Cc2ccco2)S(=O)(=O)NC1c1cccc(OC)c1` (stereo not drawn): the activation factor was found to be 0.986 and the activity change, negative = activation was 1.35% (inactive).

As to `COc1cc(CNc2ncnc3c2[nH]c2ccc(C)cc23)cc(OC)c1`, the activation factor is 2.97 and the activity change, negative = activation is -197% (active).

As to `COCCn1c(-c2cc(OC)c(OC)c(OC)c2)nc2oc3ccccc3c(=O)c2c1=O`, the activation factor was determined as 0.931 and the activity change, negative = activation was 6.9% (inactive).

For `COC(=O)c1ccc(Nc2cc(C)nc3ncnn23)cc1`, the activation factor came to 1.03 and the activity change, negative = activation was -3.5% (inactive).

Take `Cc1ccc(C(=O)Nc2nnn(C)n2)cc1`: the activation factor was 1.1 and the activity change, negative = activation was -10.2% (inactive).

For `Cc1cc[n+](CCC(=O)O)c2ccccc12`, the activation factor was 0.901 and the activity change, negative = activation is 9.85% (inactive).

As for `C[C@@H]1CN([C@H](C)CO)C(=O)Cc2cc(NC(=O)Nc3ccccc3)ccc2O[C@@H]1CN(C)Cc1ccc2c(c1)OCO2`, the activation factor is 1.66 and the activity change, negative = activation was -66.3% (inactive).

Turning to `S=C(NCCC(c1ccccc1)c1ccccc1)Nc1ccccc1Cl`, the activation factor came out at 1.84 and the activity change, negative = activation was -84.1% (inactive).

As to `Cc1ccc(NC(=O)c2ncn(CC(=O)NCC(C)c3ccccc3)n2)cc1C` (stereo not drawn), the activation factor was 0.995 and the activity change, negative = activation was 0.5% (inactive).

Regarding `CCOC(=O)c1c(-c2ccccc2)oc2ccc(O)c(CN(C)C)c12`, the activation factor turned out to be 0.909 and the activity change, negative = activation is 9.15% (inactive).

With `COCCN(CC(=O)NCc1ccc2c(c1)OCO2)C(=O)CCC(=O)Nc1nccs1`, the activation factor was 0.99 and the activity change, negative = activation is 1% (inactive).

For `COc1ccccc1CNC(=O)CCCOc1cc(=O)n(C)c2ccccc12`, the activation factor was 0.997 and the activity change, negative = activation is 0.3% (inactive).

Regarding `CC(NC(=O)CCSc1nc(-c2ccco2)cc(C(F)(F)F)n1)c1ccccc1` (stereo not drawn), the activation factor came out at 0.94 and the activity change, negative = activation is 6% (inactive).

As to `CSc1cccc(NC(=O)C2CCN(S(=O)(=O)c3ccc(F)cc3)CC2)c1`, the activation factor is 1.98 and the activity change, negative = activation was -97.7% (active).

In the case of `O=C(NCc1ccc(Cl)cc1Cl)C1CCN(S(=O)(=O)c2ccc3c(c2)OCCCO3)CC1`, the activation factor stood at 1.48 and the activity change, negative = activation was -48.2% (inactive).

With `CC(C)C(NC(=S)NCc1ccccc1)C(=O)O` (stereo not drawn), the activation factor was determined as 0.93 and the activity change, negative = activation is 7% (inactive).

Regarding `CCOc1ccc(N2CC(C(=O)NCCCN3CCOCC3)CC2=O)cc1` (stereo not drawn), the activation factor stood at 0.917 and the activity change, negative = activation was 8.3% (inactive).

As to `S=C(Nc1cccc(Cl)c1)NC1CC2CCCC(C1)N2C1CCCC1` (stereo not drawn), the activation factor came to 1.44 and the activity change, negative = activation was -44.3% (inactive).

Regarding `CC(NC(=O)CCSc1nc(-c2ccc3c(c2)OCO3)cc(C(F)(F)F)n1)c1ccccc1` (stereo not drawn), the activation factor was 0.978 and the activity change, negative = activation is 2.2% (inactive).

Turning to `CCOC(=O)c1ccc(NC(=O)Nc2ccc3c(c2)OCCO3)cc1`, the activation factor amounted to 2.06 and the activity change, negative = activation is -106% (active).

On to `C#CCOCCOCCOCCNc1nc(N2CCN(C(=O)CCCCCCCCCCNC(=O)[C@H](CCCCN)n3cc(CCCC(=O)O)nn3)CC2)nc(N2CCN(C(=O)CCCCCCCCCCNC(=O)[C@H](CCCN=C(N)N)n3cc(C[C@@H](C)CC)nn3)CC2)n1`, for which the activation factor was determined as 2.67 and the activity change, negative = activation is -167% (active).

With `COc1ccc(COC(=O)Nc2cc3c(C(F)(F)F)nn(C)c3s2)cc1`, the activation factor came out at 1.23 and the activity change, negative = activation was -23.1% (inactive).

With `CN1CCN(C(CNS(=O)(=O)c2ccc(F)cc2)c2cccnc2)CC1` (stereo not drawn), the activation factor stood at 1.1 and the activity change, negative = activation was -10.1% (inactive).

For `COc1ccc(C2CC(c3ccccc3C(F)(F)F)=NN2c2ccc(S(N)(=O)=O)cc2)cc1` (stereo not drawn), the activation factor is 2.21 and the activity change, negative = activation is -121% (active).

`COc1ccccc1CNC(=O)Cn1cccc1`: the activation factor is 0.944 and the activity change, negative = activation was 5.65% (inactive).

With `O=C(Nc1ccc(Br)cc1)NC1CCCCCCC1`, the activation factor came to 2.74 and the activity change, negative = activation was -174% (active).

As for `CCCC(=O)NC(=S)Nc1ccccc1C(F)(F)F`, the activation factor stood at 0.974 and the activity change, negative = activation was 2.55% (inactive).

In the case of `COc1ccccc1CNC(=O)C1(NC(=O)Nc2ccc(C)cc2)CCCCC1`, the activation factor was 3.44 and the activity change, negative = activation is -244% (active).

As to `FC(F)Sc1ccc(NC(=S)NCc2ccccc2)cc1`, the activation factor amounted to 1.27 and the activity change, negative = activation was -26.5% (inactive).

On to `O=C(Nc1ccc(F)cc1)Nc1cc(OCC(F)(F)F)cc(OCC(F)(F)F)c1`, for which the activation factor was found to be 2.11 and the activity change, negative = activation was -111% (active).

For `O=C(CN1CCN(S(=O)(=O)c2ccc(Cl)cc2)CC1)NC(=O)NC1CCCCC1`, the activation factor was found to be 0.929 and the activity change, negative = activation is 7.05% (inactive).

For the molecule `O=C(CSc1nnc(C2CC2)n1Cc1ccccc1)NCc1ccccc1`, the activation factor was determined as 1.05 and the activity change, negative = activation was -5% (inactive).

`CCOc1cccc(CN2CCC(n3nccc3NC(=O)CCCc3ccccc3)CC2)c1`: the activation factor is 2.3 and the activity change, negative = activation was -130% (active).

Values taken from PubChem BioAssay AID434970 (Sanford-Burnham Center for Chemical Genomics, 2010).
